Results from the supplement of paper PMC13380429.

Tested on: Vero E6 infected with SARS-CoV-2
Assay: inhibition of SARS-CoV-2 cytopathic effect; higher = more antiviral protection, active = above 15
Settings: 48 h

Compound	inhibition of SARS-CoV-2 cytopathic effect (1 nM)	inhibition of SARS-CoV-2 cytopathic effect (8.33 nM)	inhibition of SARS-CoV-2 cytopathic effect (100 nM)	inhibition of SARS-CoV-2 cytopathic effect (833.33 nM)	inhibition of SARS-CoV-2 cytopathic effect (10000 nM)
COC(=O)C1=C(C)NC(C)=C(C(=O)OCCCN2CCC(c3ccccc3)(c3ccccc3)CC2)[C@@H]1c1cccc([N+](=O)[O-])c1 [dexniguldipine]	1.4% (inactive)	0.16% (inactive)	2.09% (inactive)	-3.36% (inactive)	-4.64% (inactive)
O=C(c1ccccc1)C(O)c1ccccc1 (stereo not given) [benzoin]	0.3% (inactive)	0.27% (inactive)	-1.79% (inactive)	1.45% (inactive)	0.76% (inactive)
NC(=O)CN1C=CCC(C(N)=O)=C1 [caricotamide]	0.48% (inactive)	2.71% (inactive)	1.14% (inactive)	-1.91% (inactive)	0.44% (inactive)
O=C(CCCl)NCc1ccccc1 [beclamide]	-5.2% (inactive)	-1.11% (inactive)	0.49% (inactive)	0.86% (inactive)	-1.73% (inactive)
COc1ccc(S(=O)(=O)Nc2cc(Cl)cc(Cl)c2OC)cc1N1CCNCC1	-1.83% (inactive)	1.03% (inactive)	1.96% (inactive)	5.17% (inactive)	-2.32% (inactive)
COc1c(OCCCN2CCOCC2)ccc2c1N=C(NC(=O)c1cnc(N)nc1)N1CCN=C21 [copanlisib]	-2.48% (inactive)	-1.99% (inactive)	-3.58% (inactive)	-5.18% (inactive)	-12.2% (inactive)
CNCc1ccc(-c2[nH]c3cc(F)cc4c3c2CCNC4=O)cc1 [rucaparib]	1.82% (inactive)	5.76% (inactive)	7.61% (inactive)	5.18% (inactive)	0.16% (inactive)
CCN(CC)CCOC(=O)C1(C2CCCCC2)CCCCC1 [dicycloverine]	17.5% (active)	0.53% (inactive)	2.57% (inactive)	0.85% (inactive)	1.16% (inactive)
CC(=O)N1CCN(CCOc2ccc(C3CCN(C4=Nn5c(nnc5C(F)(F)F)CC4)CC3)cc2)CC1	0.09% (inactive)	1.43% (inactive)	0.26% (inactive)	1.65% (inactive)	1.88% (inactive)
Cc1ccc2c(c1CCC(=O)O)CC[C@@H](NS(=O)(=O)c1ccc(Cl)cc1)C2 [terutroban]	-4.39% (inactive)	-2.46% (inactive)	-5.1% (inactive)	-1.42% (inactive)	0.09% (inactive)
C/C=C/C[C@@H](C)C(=O)[C@H]1C(=O)N[C@@H](C(C)C)C(=O)N(C)CC(=O)N(C)[C@@H](CC(C)C)C(=O)N[C@@H](C(C)C)C(=O)N(C)[C@@H](CC(C)C)C(=O)N[C@@H](C)C(=O)N[C@H](C)C(=O)N(C)[C@@H](CC(C)C)C(=O)N(C)[C@@H](CC(C)C)C(=O)N(C)[C@@H](C(C)C)C(=O)N1C [valspodar]	-5.19% (inactive)	-0.88% (inactive)	-1.83% (inactive)	0.22% (inactive)	8.33% (inactive)
Cn1ncc2c(N3CCOCC3)nc(-c3cccc(O)c3)nc21	-0.24% (inactive)	-1.45% (inactive)	0.03% (inactive)	1.57% (inactive)	-0.01% (inactive)
O=c1n(CCCN2CCN(c3cccc(Cl)c3)CC2)nc2ccccn12 [trazodone]	0.53% (inactive)	4.07% (inactive)	0.98% (inactive)	-1.12% (inactive)	-0.82% (inactive)
O=C(Nc1ccccc1C(=O)Nc1ccc(CCO)cc1)c1ccc([N+](=O)[O-])cc1	-0.75% (inactive)	0.23% (inactive)	-1.82% (inactive)	-1.34% (inactive)	-1.2% (inactive)
O=c1[nH]cnc2nc[nH]c12 [hypoxanthine]	4.22% (inactive)	2.78% (inactive)	1.76% (inactive)	0.21% (inactive)	2.46% (inactive)
CCCCCCCCCCCCc1ccc(S(=O)(=O)Nc2nncs2)cc1	-0.85% (inactive)	0.48% (inactive)	-0.22% (inactive)	-2.3% (inactive)	-0.65% (inactive)
Cc1cc(Nc2ncc(Cl)c(Nc3ccccc3S(=O)(=O)C(C)C)n2)c(OC(C)C)cc1C1CCNCC1 [ceritinib]	-0.41% (inactive)	1.21% (inactive)	2.17% (inactive)	-2.36% (inactive)	58.8% (active)
CCN(CCNC(=O)Nc1ccccc1Br)c1cccc(C)c1	-0.09% (inactive)	2.65% (inactive)	-0.41% (inactive)	-0.7% (inactive)	0.98% (inactive)
NS(=O)(=O)c1cc(C(=O)O)cc(N2CCCC2)c1Oc1ccccc1 [piretanide]	3.5% (inactive)	5.18% (inactive)	2.39% (inactive)	-2.57% (inactive)	1% (inactive)
O=C(Nc1ccccc1Br)N[C@@H]1CCN(c2ccc(C(F)(F)F)cn2)C1	3.02% (inactive)	3.06% (inactive)	1.72% (inactive)	3.42% (inactive)	1.82% (inactive)

Compound	inhibition of SARS-CoV-2 cytopathic effect (1 nM)	inhibition of SARS-CoV-2 cytopathic effect (8.33 nM)	inhibition of SARS-CoV-2 cytopathic effect (100 nM)	inhibition of SARS-CoV-2 cytopathic effect (833.33 nM)	inhibition of SARS-CoV-2 cytopathic effect (10000 nM)
NC(=O)NC(=O)Cc1ccccc1 [phenacemide]	-1.41% (inactive)	0.22% (inactive)	-0.3% (inactive)	0.89% (inactive)	0.35% (inactive)
CN(C)CC(=O)Nc1ccc2[nH]c(=O)c3ccccc3c2c1	1.34% (inactive)	2.81% (inactive)	1.23% (inactive)	5.19% (inactive)	6.44% (inactive)
COc1ccc(-n2[nH]c3c4c(ncc3c2=O)CCCCC4)cc1	0.69% (inactive)	0.11% (inactive)	-0.83% (inactive)	1.15% (inactive)	-1.86% (inactive)
O=C(O[C@H]1CN2CCC1CC2)N(Cc1cc(F)c(F)c(F)c1)c1cccc(F)c1 [tarafenacin]	1.69% (inactive)	-0.35% (inactive)	2.28% (inactive)	-1.46% (inactive)	-7.54% (inactive)
Cc1ccc(C(=O)Nc2ccc(Oc3cc4cnn(C)c4cc3-c3cn[nH]c3)c(F)c2)c(=O)n1-c1ccc(F)cc1	-0.46% (inactive)	1.35% (inactive)	-1.01% (inactive)	-1.13% (inactive)	-2.06% (inactive)
Nc1ncnc2c1c(-c1ccc(Oc3ccccc3)cc1)nn2C1CCCC1	3.63% (inactive)	1.32% (inactive)	0.15% (inactive)	-0.21% (inactive)	-13.6% (inactive)
C[C@@H]1O[C@@H](O[C@H]2[C@H](Oc3cc(O)c(C(=O)CCc4ccc(O)cc4)c(O)c3)O[C@H](CO)[C@@H](O)[C@@H]2O)[C@H](O)[C@H](O)[C@H]1O [naringin-dihydrochalcone]	0.83% (inactive)	0.35% (inactive)	0.27% (inactive)	0.83% (inactive)	1.4% (inactive)
Nc1nnc(Sc2ncc([N+](=O)[O-])s2)s1	3.57% (inactive)	-1.18% (inactive)	-0.27% (inactive)	-2.43% (inactive)	-20.9% (inactive)
COc1cc(-n2cnc3cc(-c4ccc(Cl)cc4)sc3c2=O)ccc1OCCN1CCCC1	-1.24% (inactive)	0.96% (inactive)	0.81% (inactive)	-2.38% (inactive)	49.9% (active)
OC[C@H]1O[C@H](O[C@]2(CCl)O[C@H](CCl)[C@@H](O)[C@@H]2O)[C@H](O)[C@@H](O)[C@H]1Cl [sucralose]	0.95% (inactive)	0.58% (inactive)	0.66% (inactive)	-0.54% (inactive)	-0.48% (inactive)
Oc1nc(O)c2nc(O)[nH]c2n1 [uric-acid]	-0.34% (inactive)	0.2% (inactive)	-1.96% (inactive)	-1.44% (inactive)	-0.42% (inactive)
Brc1c(NC2=NCCN2)ccc2nccnc12 [brimonidine]	4.55% (inactive)	0.66% (inactive)	0.75% (inactive)	2.72% (inactive)	0.94% (inactive)
OCCCCO [1,4-butanediol]	-4.4% (inactive)	-1.22% (inactive)	-1.14% (inactive)	0.26% (inactive)	-1.17% (inactive)
CC(=O)O[C@H]1CC[C@@]2(C)C(=CC[C@@H]3[C@@H]2CC[C@]2(C)C(=O)CC[C@@H]32)C1 [prasterone-acetate]	-0.78% (inactive)	2.86% (inactive)	3.18% (inactive)	4.82% (inactive)	-2.88% (inactive)
COc1ccc2[nH]c([S@@+]([O-])Cc3ncc(C)c(OC)c3C)nc2c1 [esomeprazole]	-1.94% (inactive)	-1.72% (inactive)	-0.5% (inactive)	-0.9% (inactive)	0.21% (inactive)
Nc1nonc1/C(=N/O)Nc1ccc(F)c(Cl)c1	5.29% (inactive)	3.44% (inactive)	2.09% (inactive)	0.57% (inactive)	-2.02% (inactive)
CCOC(=O)n1ccn(C)c1=S [carbimazole]	-1.34% (inactive)	-2.13% (inactive)	-2.63% (inactive)	-3.71% (inactive)	1.38% (inactive)
Cc1noc(NS(=O)(=O)c2cccc3c(N(C)C)cccc23)c1C	0.18% (inactive)	0.76% (inactive)	0.03% (inactive)	1.44% (inactive)	0.04% (inactive)
CN(C)CC/C=C1/c2ccccc2COc2ccccc21 [doxepin]	-0.79% (inactive)	1.36% (inactive)	1.85% (inactive)	-1.94% (inactive)	-2.1% (inactive)
CC(=O)NCCCCCC(=O)O [acexamic-acid]	1.78% (inactive)	1.59% (inactive)	0.61% (inactive)	0.94% (inactive)	0.09% (inactive)
